From PubChem BioAssay come the findings set out here.

Entries with a potency or affinity are not part of this list. The source made the active and inactive calls. How the calls were made is not given here.

The test is described as follows: OVCAR8 cell viability loss – plate reader, dry powder samples, PAX8 project, dose response (AID 743197). Particulars: series mostly up to 35 µM.
With `C[C@H](CO)N1C[C@H](C)[C@H](CN(C)Cc2ccc(Cl)c(Cl)c2)Oc2c(NS(=O)(=O)c3ccc(Cl)cc3)cccc2C1=O`, the call was inactive.

Turning to `C[C@@H]1CN([C@H](C)CO)C(=O)c2cc(NC(=O)c3ccncc3)ccc2O[C@@H](C)CCCCO[C@H]1CN(C)Cc1ccc(C(F)(F)F)cc1`, the compound was called inactive.

With `C[C@@H]1CN([C@@H](C)CO)C(=O)c2cc(NS(=O)(=O)c3ccc(Cl)cc3)ccc2O[C@@H](C)CCCCO[C@H]1CN(C)Cc1ccc(C(F)(F)F)cc1`, the compound was called inactive.

Consider `C[C@H]1CCCCO[C@@H](CN(C)C(=O)c2ccccc2)[C@@H](C)CN([C@@H](C)CO)C(=O)c2cc(NC(=O)Nc3ccc(C(F)(F)F)cc3)ccc2O1`, for which the result was inactive.

Turning to `C[C@@H]1CN([C@@H](C)CO)C(=O)c2cc(NS(=O)(=O)c3ccccc3)ccc2O[C@@H](C)CCCCO[C@@H]1CN(C)Cc1ccc(C(F)(F)F)cc1`, the compound was classed as inactive.

`C[C@@H]1CN([C@H](C)CO)C(=O)c2cc(NC(=O)Nc3ccccc3)ccc2O[C@@H](C)CCCCO[C@H]1CN(C)Cc1ccc(Cl)c(Cl)c1`: the result was inactive.

Regarding `C[C@@H]1CCCCO[C@@H](CN(C)Cc2ccc(Cl)c(Cl)c2)[C@H](C)CN([C@@H](C)CO)C(=O)c2cc(NC(=O)Cc3ccccc3)ccc2O1`, the result was inactive.

As to `C[C@H]1CCCCO[C@H](CN(C)S(=O)(=O)c2ccc(Cl)cc2)[C@@H](C)CN([C@@H](C)CO)C(=O)c2cc(NS(=O)(=O)c3ccc(Cl)cc3)ccc2O1`, the compound was classed as inactive.

For the compound `C[C@@H]1CN([C@@H](C)CO)C(=O)c2cc(NC(=O)c3ccccc3)ccc2O[C@@H](C)CCCCO[C@H]1CN(C)Cc1ccc(C(F)(F)F)cc1`, the compound was called inactive.

For `C[C@@H]1CCCCO[C@H](CN(C)C)[C@H](C)CN([C@H](C)CO)C(=O)c2cc(NC(=O)Nc3cccc4ccccc34)ccc2O1`, the compound was classed as inactive.

Consider `C[C@H](CO)N1C[C@H](C)[C@@H](CN(C)C(=O)NC2CCCCC2)Oc2cc(C#Cc3ccc(F)cc3)ccc2S1(=O)=O`, for which the result was inactive.

With `C[C@H]1CCCCO[C@@H](CN(C)C(=O)Nc2ccc(C(F)(F)F)cc2)[C@@H](C)CN([C@@H](C)CO)C(=O)c2cc(NS(=O)(=O)c3cn(C)cn3)ccc2O1`, the result was inactive.

Regarding `COc1ccccc1-c1ccc2c(c1)O[C@H](CN(C)Cc1ccc3c(c1)OCO3)[C@H](C)CN([C@@H](C)CO)S2(=O)=O`, the call was inactive.

As for `C[C@@H]1CCCCO[C@H](CN(C)C(=O)NC2CCCCC2)[C@@H](C)CN([C@@H](C)CO)C(=O)c2cc(NC(=O)Nc3ccc(C(F)(F)F)cc3)ccc2O1`, the compound was called inactive.

`C[C@@H]1CN([C@@H](C)CO)C(=O)Cc2cc(NS(=O)(=O)c3ccc(F)cc3)ccc2O[C@H]1CN(C)Cc1ccc(Oc2ccccc2)cc1`: the outcome was inactive.
